# Screening results: PubChem BioAssay, National Center for Advancing Translational Sciences (NCATS)
# LDHA block: inhibitors of human lactate dehydrogenase A | 480,000 tested, 0.15% active | activity change, % (values are at about 110 or 230 µM) | purified LDHA, NADH/diaphorase-resazurin fluorescence; active compounds read low; in the data active means activity change below about -30%; inconclusive means mostly about -25% to -30%
#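 Resorufin fluorescence (ex540/em590), read at 0 and 20 min after diaphorase/resazurin addition, reports the NADH left after a 5 min room-temperature reaction of 2 nM human LDH5 with 0.06 mM NADH and 0.2 mM pyruvate.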
# DT40 TDP1 CPT: growth inhibition of DT40 Tdp1-/-;hTDP1 cells with camptothecin (screen for TDP1 inhibitors); Potency, µM (series often up to 46.2 µM), most hits filed as inhibitors; 420,000 tested, 12% active; chicken DT40 Tdp1-/-;hTDP1 cells + 20 nM CPT, ATP luminescence, 48 h; further: nearly all actives have a fitted effect of over 55% in size
#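 Cell growth measured by CellTiter-Glo luminescence after a minimum 48 h, 37 C compound exposure with 20 nM CPT in Tdp1-knockout DT40 cells stably expressing hTDP1, seeded 400/well; qHTS titration format.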
# IL-1B inflam inh: inhibitors of inflammasome signaling (IL-1 beta secretion); activity change, % at 57.5 µM; 360,000 tested, 4.7% active; AID 743279; THP-1 LPS/ATP IL-1B secretion, AlphaLISA, 16 h; active compounds read low; in the data active means activity change below about -50%; inconclusive means mostly about -30% to -49%
#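 THP-1 cells pretreated 1 hr with compounds (up to 57.5 uM final), then stimulated with LPS (250 ng/mL final) plus ATP (1.25 mM final); secreted IL-1B measured by AlphaLISA after 16 hr, decreased signal indicating inhibition.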
# DT40 TDP1 no CPT: qHTS for Inhibitors of human tyrosyl-DNA phosphodiesterase 1 (TDP1): qHTS in cells in absence of CPT. DT40 Tdp1-/- hTDP1 cells, no CPT, ATP luminescence, 48 h. Potency, µM (titrated, usually from 46.2 µM), usual class: inhibitors. 420,000 tested, 15% active. AID 686978, 2013; further: nearly all actives have a fitted effect of over 55% in size
#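 Growth of hTDP1-complemented DT40 Tdp1-knockout cells is measured by ATP luminescence after at least 48 hr compound exposure at 37 °C, with DMSO substituting for the 20 nM CPT used in the parallel screen.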
# Gal4-VP16 FLuc: Gal4-VP16 reporter inhibition counter-screen. 310,000 tested, 3.5% active. Drosophila S2 Gal4-VP16 UAS-luciferase, luminescence, 20 h. Potency, µM (top dose mostly 53.6 µM), usual class: inhibitors;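 further: Gal4-VP16 expression switched on by copper sulfate through the metallothionein promoter; nearly all actives have a fitted effect of over 50% in size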
# RORgamma inh: blocks mouse ROR gamma transcriptional activity | P51450 | Drosophila S2 Gal4-RORgamma UAS-luciferase reporter, 20 h | Potency, µM (top dose mostly 53.6 µM), actives largely listed as inhibitors | 310,000 tested, 5.4% active | AID 2551; further: nearly all actives have a fitted effect of over 60% in size
# Target sequence (P51450 whole entry, looked up, the tested form may be a part): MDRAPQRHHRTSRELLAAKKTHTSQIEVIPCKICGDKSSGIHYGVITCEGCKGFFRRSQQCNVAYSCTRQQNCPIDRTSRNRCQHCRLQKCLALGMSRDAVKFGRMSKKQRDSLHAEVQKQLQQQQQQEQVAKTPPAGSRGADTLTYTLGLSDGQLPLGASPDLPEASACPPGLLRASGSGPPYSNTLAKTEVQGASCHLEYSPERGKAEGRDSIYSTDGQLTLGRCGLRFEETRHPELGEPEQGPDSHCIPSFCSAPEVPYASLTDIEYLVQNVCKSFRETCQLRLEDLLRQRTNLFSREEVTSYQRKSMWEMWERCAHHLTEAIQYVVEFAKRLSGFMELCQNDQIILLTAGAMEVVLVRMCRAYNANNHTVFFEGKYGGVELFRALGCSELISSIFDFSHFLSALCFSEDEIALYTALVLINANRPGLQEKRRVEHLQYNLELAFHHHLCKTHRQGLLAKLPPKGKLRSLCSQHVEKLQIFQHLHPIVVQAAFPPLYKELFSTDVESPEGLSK
#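 Using a luciferase readout, inhibitors were identified by reduced reporter activity in Drosophila cells coexpressing a copper-inducible Gal4–ROR gamma fusion and UAS-driven Photinus luciferase, incubated 20 hr after 700 uM copper sulfate.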
# A number is an active result; - = inactive; ? = inconclusive; . = no result shown; [ ] = dose if it differs, or a comment. Sampled rows, rich in hits. Any-hit rate of the full collection: about 18%. Unless noted, the call rests on the fitted dose curve; in most records, active means well fitted curve in the direction sought with a large enough effect; inconclusive means small, poorly fitted or top-dose-only effect, or another doubt; inactive means no such curve, though single readings can be large; an effect the other way counts as inactive or inconclusive.
SMILES,LDHA block,DT40 TDP1 CPT,IL-1B inflam inh,DT40 TDP1 no CPT,Gal4-VP16 FLuc,RORgamma inh
COc1cc2c(cc1OC)C1C(=O)c3ccc4c(c3OC1CO2)C=CC(C)(C)O4 (stereo unspecified),.,0.082µM,.,0.0651µM,0.126µM,?
CC(=O)N1N=C(c2cccc(O)c2)CC1c1ccco1 (stereo unspecified),-,.,.,.,.,.
CCOC(=O)C1=C(C)N(C)C(=O)NC1c1cccc2ccccc12 (stereo unspecified),-,?,-,26µM,-,-
O=C(NCC(c1cccs1)N1CCCC1)c1cc(=O)c2ccc(Br)cc2o1 (stereo unspecified),-,.,.,.,.,.
O=C(NNC(=S)NC(=O)c1ccccc1[N+](=O)[O-])c1ccccc1,-,?,-,?,-,-
O=C(N/N=C/C=C/c1ccco1)/C(=C/c1ccccc1)NC(=O)c1ccccc1,-,?,-,?,?,13µM
CCC(C)[C@H]1CNC(=O)C(=O)N1CCCCC1CCCCC1 (stereo partly specified),-,-,-,-,.,.
CCc1ccc(CN(C)Cc2nc(Cc3ccc(OC)c(OC)c3)no2)nc1,-,16µM,-,?,-,10µM
CCOc1cc(N2CCOCC2)c(OCC)cc1NC(=O)c1cc(-c2ccco2)nc2ccccc12,-,?,-,23µM,?,-
COc1ccc2cc(C(=O)NC(CC(C)C)C(=O)O)ccc2c1 (stereo unspecified),-,.,.,.,.,.
CCN(CC)C(=O)C(Sc1nc2cc(S(=O)(=O)N3CCCCC3)ccc2o1)c1ccccc1 (stereo unspecified),-,.,.,.,.,.
O=C(N[C@H]1C/C=C\C[C@@H](CC(=O)N(CCO)Cc2ccccc2)C(=O)N2CCC[C@H]2COC1=O)OCC1c2ccccc2-c2ccccc21,-,13µM,-,18µM,.,.
Cc1ccc(C(=O)NC(=S)Nc2ccc3c(c2)OCCO3)c(C)c1,-,?,-,?,?,4.47µM
CC(=O)N1CCN(C(=O)c2cc(C3CC3)nc3ccccc23)CC1,-,.,.,.,.,.
O=C(Nc1nc2ccccc2n1Cc1ccccc1)c1ccco1,-,21µM,-,21µM,2.5µM,2µM
N=c1c2c(-c3ccccc3)c(-c3ccccc3)n(Cc3ccco3)c2ncn1CCCn1ccnc1,-,18µM,-,18µM,?,?
CCC(=O)N1N=C(c2ccccc2NS(=O)(=O)CC)CC1c1ccco1 (stereo unspecified),-,.,.,.,.,.
NS(=O)(=O)c1cccc(NC(=O)c2ccccc2NS(=O)(=O)c2ccc(F)cc2)c1,-,-,-,-,-,-
CCc1ccccc1N(CC)C(=O)CCc1nc(-c2ccc(C)cc2)no1,-,23µM,?,23µM,?,?
Cc1ccccc1Cn1c(=O)n(CCCC(=O)NCc2ccco2)c(=O)c2ccccc21,-,?,-,?,-,-
COc1ccc2c3n(nc2c1)CCN=C3c1ccc(C)cc1,-,16µM,-,?,.,.
CN(c1cccc(NS(=O)(=O)c2ccccc2)c1)S(C)(=O)=O,-,-,-,-,-,-
O=C(C=Cc1ccccc1)NCCNC(=O)C=Cc1ccccc1,-,-,-,-,.,.
CCCCN1C(=O)C(CC(=O)NC(c2ccccc2)c2ccccc2)CC(C(=O)N(CC)CC)=C1C (stereo unspecified),-,18µM,?,21µM,.,.
Cc1cc(SCc2ccc(Cl)cc2Cl)nc(=O)[nH]1,-,?,-,10µM,-,-
SMILES,LDHA block,DT40 TDP1 CPT,IL-1B inflam inh,DT40 TDP1 no CPT,Gal4-VP16 FLuc,RORgamma inh
Cc1ccc(C)c(C(C)NC(=O)CC23CC4CC(CC(C4)C2)C3)c1 (stereo unspecified),-,.,.,.,.,.
O=C1[C@H]2CCCC[C@H]2C(=O)N1CCCCN1CCN(c2nsc3ccccc23)CC1,-,21µM,-65,13µM,-,-[10 µM]
COc1ccccc1NC(=S)NCc1ccc2c(c1)cc(C)n2C,-,16µM,-,23µM,?,5.6µM
COc1ccc(Cn2c(SCc3ccc(C(=O)NC4CCCCC4)cc3)nc3cccnc32)cc1,-,?,.,15µM,.,.
CC(C)(C)C(=O)Nc1cccc(C(=O)Oc2ccccc2C#N)c1,-,.,.,.,.,.
CCOCCCNC(=O)C(c1ccccc1)N(Cc1ccc2c(c1)OCO2)C(=O)c1ccc(NC(C)=O)cc1 (stereo unspecified),-,?,.,-,.,.
COc1ccc(C(=O)CSc2nc3nn(-c4ccccc4)c(=O)c-3c3n2CCCCC3)c(OC)c1,-,?,-,?,.,.
CC(C)N(C)c1ncnc2c1ncn2[C@H]1CN(Cc2ccc(-c3ccccc3)cc2)C[C@@H](CO)O1,-,7.3µM,-,6.5µM,.,.
COc1ccc(C(CNC(=O)c2cccc(NS(=O)(=O)c3ccccc3)c2)N2CCCC2)cc1 (stereo unspecified),-,?,-,?,.,.
CCN1CCN(c2oc(-c3ccccc3)nc2S(=O)(=O)c2ccc(C)cc2)CC1,-,?,-56,?,.,.
Cc1cnc2c(S(=O)(=O)NCC3CCOC3)cccc2c1 (stereo unspecified),-,.,.,.,.,.
COCCn1c(SCC(=O)c2ccc(Br)s2)nnc1-c1ccc(Cl)cc1,-,.,.,.,.,.
C(#Cc1ccccc1)C[N+]1(CC#Cc2ccccc2)CCCCC1,-,1.8µM,-86,1.5µM,-,-
Cc1cccc(-n2nc([N+](=O)[O-])c(=NCc3cccnc3)n2O)c1,-,11.6µM,-,?,-,?
CCCCCC(=O)Nc1cccc(-c2nc3ncccc3o2)c1,-,-,-99.0,-,-,-
CCOc1ccc2nc(SCc3cccc(-c4ccccc4)c3C)sc2c1,-,.,.,.,.,.
CCn1c(C(c2ccccc2)c2ccccc2)n[nH]c1=S,-,-,-,?,?,?
CC1=CCC2C(C)(C)CCCC2(C)C1CC/C(C)=C/CC/C(C)=N/NC(N)=O (stereo unspecified),-,.,.,.,.,.
CS(=O)(=O)N(CC(=O)Nc1ccccc1C(=O)NCCc1ccccc1)c1ccc2c(c1)OCCO2,-,29µM,-,21µM,-,-
CN(C)c1ccc(NC(=O)Nc2ccc3c(c2)c(=O)n(C)n3Cc2ccccc2)cc1,-,23.1µM,-,16.4µM,.,.
CC(C)(C)NC(=O)c1ccc2c(c1)C1C3CCC(C3)C1C(c1ccccc1)N2 (stereo unspecified),-,13µM,?,11.6µM,-,?
COc1ccc(/C(C)=N/N=C(N)N)c(O)c1,-,-,-,-,-,-
CCOC(=O)c1oc2c(c1C)/C(=N\O)CCC2,-,.,.,.,.,.
O=[N+]([O-])c1cccc(-c2nc3ccccc3s/c2=N/O)c1,-,-,-81,?,-,-
Cc1nn(-c2ccccc2)c2sc(C(=O)Nc3cccc(Cl)c3)cc12,-,?,.,23µM,.,.
CCOC(=O)N1CCN(C(=O)c2cc3c(=O)[nH]c4ccccc4c3s2)CC1,-,?,-,16µM,-,-
Cc1ccc2cc(C(=O)N(C)C3CCS(=O)(=O)C3)c(C)nc2c1 (stereo unspecified),-,.,.,.,.,.
COc1ccc(C(=O)O/N=C(\N)c2ccccn2)cc1,-,-,-,-,18µM,14µM
NC(=O)CC(NC(=O)c1cccc(Br)c1)c1ccc(N2CCC(N3CCCCC3)CC2)c([N+](=O)[O-])c1 (stereo unspecified),-,-,-,-,-,-
CCOC(=O)N/N=C\C=C\c1ccco1,-,-,-,?,-,-
